Assay outcomes as filed in PubChem BioAssay.
PKM2 act – increases activity of human pyruvate kinase M2. Potency, µM (highest dose often 57.5 µM), inactives show at the highest dose activation, usual class: activators. AID 1631. P14618. actives 0.34% (n = 260,000). purified PKM2, Kinase-Glo ATP luminescence, activation; response scale: 0% is enzyme alone, no compound; also: % is scaled to controls: 0 for no effect and ±100 for the full control effect; nearly all actives have a fitted effect of over 55% in size
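ATP formation by purified human PK-M2, quantified via coupled luciferase luminescence after 1 h at room temperature with 0.1 mM ADP and 0.5 mM PEP final.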
Tb PFK inh – inhibitors of T. brucei phosphofructokinase; AID 485367; actives 0.17% (n = 330,000); O15648; Potency, µM (titrated, usually from 57.5 µM), without a hit: at the top dose activity, negative = inhibition, actives largely listed as inhibitors; T. brucei PFK, ADP-Glo luminescence;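 also: 0% = uninhibited 1x PFK enzyme wells and -100% = no-enzyme wells; nearly all actives have a fitted effect of over 60% in size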
Target sequence (O15648 whole entry, looked up): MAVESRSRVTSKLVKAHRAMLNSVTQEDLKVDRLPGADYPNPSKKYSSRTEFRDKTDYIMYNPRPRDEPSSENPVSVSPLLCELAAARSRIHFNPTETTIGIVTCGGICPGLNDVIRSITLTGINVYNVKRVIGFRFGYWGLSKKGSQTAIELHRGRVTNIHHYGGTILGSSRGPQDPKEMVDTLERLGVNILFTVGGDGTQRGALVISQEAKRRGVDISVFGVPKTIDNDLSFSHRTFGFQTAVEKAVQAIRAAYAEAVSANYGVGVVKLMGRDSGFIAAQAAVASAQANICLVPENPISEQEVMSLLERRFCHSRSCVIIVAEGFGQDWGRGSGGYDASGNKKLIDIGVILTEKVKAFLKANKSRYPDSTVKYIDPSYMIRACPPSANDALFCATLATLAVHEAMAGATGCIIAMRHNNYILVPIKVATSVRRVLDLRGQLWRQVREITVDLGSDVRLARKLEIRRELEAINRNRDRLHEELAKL
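ADP-Glo luminescence quantified ADP after 45 min at room temperature, with 1.25 nM T. brucei PFK, 0.1 mM ATP and 0.5 mM fructose-6-phosphate in pH 8.0 TEA buffer. qHTS titrations up to 57 µM; curves classified by quality.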
Tb PGK inh – T. brucei PGK inhibition; P07378; PGK/GAPDH coupled, Kinase-Glo luminescence, 60 min; Potency, µM (highest dose often 57.5 µM), without a hit: at the highest dose activity change, negative = inhibition, hits mostly inhibitors; actives 0.043% (n = 380,000); also: % is scaled to controls: 0 for no effect and ±100 for the full control effect; nearly all actives have a fitted effect of over 60% in size
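Luminescent ATP detection (Kinase-Glo Plus) follows a 60-minute room-temperature incubation, with wells lacking PGK as controls. Buffer: 100 mM TEA (pH 7.6), 5 mM MgCl2, 0.01% Tween-20. Coupling enzyme GAPDH (100 nM final) supplies unstable 1,3-BPG in-well.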
Rango-impB inh – prevents formation of the Rango-importin beta complex. Q14974. Rango CFP/YFP FRET sensor + importin beta, 45 min. Potency, µM (titrated, usually from 92.2 µM), for inactives: at the top dose inhibition of complex formation. actives 0.031% (n = 340,000). AID 540263; calls by dose curve;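 also: 0% = DMSO wells and 100% = buffer wells lacking importin beta; nearly all actives have a fitted effect of over 15% in size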
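Inhibition scored from the CFP 486 nm/YFP 530 nm FRET ratio 45 min after adding 0.125 microM importin beta to 50 nM Rango biosensor preincubated 5 min with compound (room temperature, PBS with DTT, Tween-20, BSA). No-importin wells as positive control.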
Rango release inh – inhibitors of RanGTP-induced Rango-importin beta complex dissociation | Potency, µM (series often up to 46.1 µM), inactives show at the top dose activity change, negative = inhibition | AID 540253 | Biochemical FRET Rango-importin beta, RanGTP-induced dissociation | actives 0.071% (n = 340,000) | O95149+P62826; calls by dose curve; also: % of control where 0% means no effect; nearly all actives have a fitted effect of over 45% in size
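Two FRET readings bracket the reaction: one 5 min after compound meets Rango–importin beta, another 45 min after RanGTP-RCC1 (0.6 uM Ran, 0.2 uM RCC1, 2 mM GTP) is added. Only the second defines inhibition.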
ELG1 repair inh – ELG1-dependent DNA repair inhibition | actives 2.3% (n = 330,000) | Potency, µM (doses to about 46.1 µM), for the others: top-dose activity change, negative = inhibition, most hits filed as inhibitors | HEK293T ELG1-luciferase reporter, luminescence, 16 h; DNA damage induced by 5-fluorouridine; also: % is scaled to controls: 0 for no effect and ±100 for the full control effect; nearly all actives have a fitted effect of over 55% in size
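5-Fluorouridine DNA damage + compound/DMSO, 2,000 cells/well, 16 h, 37 °C/5% CO2. ONE-Glo, 30 min RT, luminescence. Readout = decrease in reporter signal.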
ELG1 FLuc counter – luciferase inhibition in cell-free luciferin readout for ELG1 hits. shares compounds with ELG1 repair inh. actives 3% (n = 350). cell-free firefly luciferase luminescence counter-screen, ViewLux. Potency, µM (series often up to 46.1 µM), inactives show at the top dose activity change, negative = inhibition, usual class: inhibitors. AID 624247; also: % is scaled to controls: 0 for no effect and ±100 for the full control effect
ELG1-Luc inh – inhibits ELG1-dependent DNA repair in HEK293T cells, confirmed; Potency, µM (titrated, usually from 46.1 µM), for inactives: at the top dose activity change, negative = inhibition, most hits filed as inhibitors; shares compounds with ELG1 repair inh; actives 68% (n = 670); HEK293T ELG1-luciferase levels, luminescence; cells co-treated with 5-fluorouridine; also: % is scaled to controls: 0 for no effect and ±100 for the full control effect; nearly all actives have a fitted effect of over 55% in size
ELG1-Luc MMS – confirmation of human ELG1 repair inhibitors, MMS stimulated | HEK293T luciferase-tagged ELG1 level, MMS stimulated | shares compounds with ELG1 repair inh | actives 53% (n = 670) | Potency, µM (titrated, usually from 46.1 µM), without a hit: top-dose activity change, negative = inhibition, actives largely listed as inhibitors | AID 624249; also: % is scaled to controls: 0 for no effect and ±100 for the full control effect; nearly all actives have a fitted effect of over 60% in size
ELG1 5-FU – confirmation of ELG1 repair inhibitors: viability with 5FU. shares compounds with ELG1 repair inh. cell viability with 5-FU, ELG1-dependent repair. Potency, µM (titrated, usually from 46.1 µM), for the others: at the highest dose activity change, negative = viability loss, hits mostly cytotoxic. 670 tested, under 10 active. AID 624250;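 also: ELG1-luc HEK293T cells cotreated with 5-fluorouridine at 10 µM final; viability measured 16 h after compound addition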
ELG1 MMS viab – confirmation of ELG1 repair inhibitors: viability with MMS | shares compounds with ELG1 repair inh | Cell viability with MMS, ELG1-dependent DNA repair | Potency, µM (titrated, usually from 46.1 µM), inactives show at the top dose activity change, negative = viability loss, usual class: cytotoxic | actives 33% (n = 670) | AID 624251;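 also: ELG1-luc HEK293T cells co-treated with 10 µM MMS; viability read 16 h after compound addition; % is scaled to controls: 0 for no effect and ±100 for the full control effect; nearly all actives have a fitted effect of over 60% in size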
Cell viab unstim – counter-screen for ELG1 repair inhibitors: unstimulated cell viability | cell viability counter-screen, unstimulated, luminescence | actives 8% (n = 900) | shares compounds with ELG1 repair inh | Potency, µM (doses to about 45.9 µM), for the others: top-dose activity change, negative = loss of viability, usual class: cytotoxic;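 also: compound exposure lasted 16 hours before reading; % is scaled to controls: 0 for no effect and ±100 for the full control effect; nearly all actives have a fitted effect of over 55% in size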
FLuc enzyme – counter-screen for ELG1 repair inhibitors: firefly luciferase inhibition; shares compounds with ELG1 repair inh; purified firefly luciferase, luminescence counter-screen; Potency, µM (doses to about 57.5 µM), for the others: top-dose activity, negative = inhibition, usual class: inhibitors; actives 10% (n = 350); also: % is scaled to controls: 0 for no effect and ±100 for the full control effect
Active calls of the source: *; [ ] = another dose, or the depositor's remark. Compounds with a hit are over-represented: about 2.4% of the library has one in this group of screens. Unless noted, calls follow the shape of the dose curve; as a rule, active = well fitted curve in the direction sought with a large enough effect; inconclusive = small, poorly fitted or top-dose-only effect, or another doubt; inactive = no such curve, though single readings can be large; an effect the other way counts as inactive or inconclusive. Potency is read from the fitted curve at half-maximal effect.

`COc1cc(C(=O)NC(=S)Nc2ccccc2N2CCCC2)cc(OC)c1OC` gave PKM2 act 1%[0.46 µM], Tb PFK inh -3%, Tb PGK inh 1%, Rango-impB inh 0%, Rango release inh 7%, ELG1 repair inh 2.6µM*, ELG1-Luc inh 4µM*, ELG1-Luc MMS -19%, ELG1 5-FU inconclusive, ELG1 MMS viab 10% and Cell viab unstim inconclusive.
`COC(=O)c1ccccc1NS(=O)(=O)c1cc2c(cc1C)N(C)CCO2` gave Tb PGK inh 2%.
COc1ccc(CNc2nc(C)c([N+](=O)[O-])c(C)c2C#N)cc1 was read as PKM2 act 10%, Tb PFK inh 1%, Tb PGK inh -7%, Rango-impB inh 2%, Rango release inh 3% and ELG1 repair inh -13%.
For c1ccc2c(c1)oc1c(NCC3CCCO3)ncnc12 (stereo not drawn) the results were PKM2 act 1%, Tb PFK inh 2%, Tb PGK inh inactive, Rango-impB inh 0%, Rango release inh -11% and ELG1 repair inh inconclusive.
For CCCCOc1ccc(C(=O)C(CN2CCOCC2)c2ccccc2)cc1 (stereo not drawn) the results were PKM2 act 8%, Tb PFK inh -13%, Tb PGK inh 3%, Rango-impB inh -1%, Rango release inh 22% and ELG1 repair inh inconclusive.
Screening Cc1ccc(S(=O)(=O)c2nc(-c3ccco3)oc2SCc2ccc(F)cc2)cc1 returned Tb PGK inh 6%.
For C=CCn1c(C)cc(C(=O)COC(=O)c2n[nH]c(=O)c3ccccc23)c1C the results were Tb PFK inh -3%, Tb PGK inh -4%, Rango-impB inh 7%, Rango release inh 1%, ELG1 repair inh inconclusive and Cell viab unstim -10%.
